Measurements taken from PubChem BioAssay (Tox21).
Inconclusive results are not listed. The source made the active and inactive calls. Unless noted, the call rests on the fitted dose curve.

Key:
[1] = Nuclear factor erythroid 2-related factor 2/antioxidant responsive element (Nrf2/ARE) small molecule agonists: qHTS cell viability counter screen in human keratinocytes (AID 1919968; active means well fitted curve in the direction sought with a large enough effect in the repeat runs; an effect the other way counts as inactive or inconclusive; further: nearly all actives have a fitted effect of over 55% in size; further: potency means the concentration at half of the fitted maximal effect)
Method in brief: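 Parallel cytotoxicity read: KeratinoSens HaCaT cells, compound treatment 23 h, viability by CellTiter-Fluor fluorescence 1 h post-reagent.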

[2] = Nuclear factor erythroid 2-related factor 2/antioxidant responsive element (Nrf2/ARE) small molecule agonists: luciferase reporter gene qHTS assay in human keratinocytes (AID 1919969); further: nearly all actives have a fitted effect of over 35% in size; further: potency means the concentration at half of the fitted maximal effect
[3] = target: Gonadotropin-releasing hormone receptor (Homo sapiens) (UniProt P30968); test: Human gonadotropin-releasing hormone receptor (GnRHR) small molecule agonists, calcium flux assay in GnRHR-HEK293 cells (AID 1920063); further: nearly all actives have a fitted effect of over 35% in size
Method in brief: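 Calcium flux, agonist mode, human GnRHR stably integrated in HEK293; dye 1 h at 37 C before compound; Ex/Em=480/540 kinetic read, 3 min; 15 concentrations, triplicate.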

[4] = target: KiSS-1 receptor (Homo sapiens) (UniProt Q969F8); test: Human kisspeptin (KISS1R) small molecule agonists, calcium flux assay in KISS1R-HEK293 cells (AID 1920064; active means well fitted curve in the direction sought with a large enough effect in the repeat runs; an effect the other way counts as inactive or inconclusive)
Method in brief: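 Triplicate 15-concentration series were applied to dye-loaded human KISS1R HEK293 cells, and agonist-evoked calcium fluorescence was captured for 3 min.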

[5] = G protein-coupled receptor (GPCR) small molecule agonists, calcium flux assay: HEK293 wild type cell line counter screen (AID 1920065)
Method in brief: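 Non-specific calcium responders were flagged by adding DMSO-dissolved compounds to dye-loaded cells and reading 480/540 nm fluorescence each second for 3 min; ATP served as positive control.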

[6] = p53 small molecule agonists, cell-based qHTS assay with human liver microsomes (AID 1963577);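 further: p53 response element beta-lactamase reporter cells with liver microsomes plus NADPH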
Method in brief: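 16 h, 37 C exposure of p53RE-bla cells to compounds with human liver microsomes and NADPH (0.5 mg/mL final each); detection via LiveBLAzer mixture, 2 h dark at room temperature.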

[7] = p53 small molecule agonists, cell-based qHTS assay with rat liver microsomes (AID 1963578)
Method in brief: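 With rat liver microsomes and NADPH present (0.5 mg/mL final each), p53RE-bla cells are treated with compound for 16 h at 37 C. LiveBLAzer detection mixture is then applied for 2 h at room temperature in the dark.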

[8] = p53 small molecule agonists, cell-based qHTS assay with human liver microsomes: qHTS cell viability counter screen (AID 1963579); further: nearly all actives have a fitted effect of over 45% in size
Method in brief: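 In this multiplexed counter screen, the reporter plates were subsequently treated with CellTiter-Glo so that cell viability, reflected by luminescence, could be recorded for p53RE-bla cells dosed 16 h with compounds under microsomal activation (HLM and NADPH).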

[9] = p53 small molecule agonists, cell-based qHTS assay with rat liver microsomes: qHTS cell viability counter screen (AID 1963580); further: nearly all actives have a fitted effect of over 45% in size; further: potency means the concentration at half of the fitted maximal effect
Method in brief: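 Luminescent ATP readout (CellTiter-Glo, 30 min at room temperature) reports viability of p53RE-bla HCT-116 cells after 16 h at 37 C with test compounds under metabolic activation by rat liver microsomes and NADPH at 0.5 mg/mL final each.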

[10] = p53 small molecule agonists, cell-based qHTS assay (AID 1963582; active means well fitted activation curve with a large enough effect in the signal ratio in the repeat runs, not every such curve was filed as active; the % refers to the signal ratio)
Method in brief: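 Beta-lactamase reporter cells (p53RE-bla) treated with compounds for 16 h at 37 C; FRET substrate, 2 h, room temperature; fluorescence intensity.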

[11] = target: 5-hydroxytryptamine receptor 2A (Homo sapiens) (UniProt P28223); test: 5-hydroxytryptamine receptor 2A (HTR2A) small molecule antagonists, cell-based qHTS assay (AID 1963586); further: nearly all actives have a fitted effect of over 45% in size
Method in brief: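 CHO cells stably expressing human HTR2A were plated for 18 h at 37 C, then loaded with calcium dye for 1 h. Compounds were preincubated 5 min at room temperature before DOI (4 nM solution) was added. Kinetic fluorescence was read for 3 min.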

[12] = target: 5-hydroxytryptamine receptor 2A (Homo sapiens) (UniProt P28223); test: 5-hydroxytryptamine receptor 2A (HTR2A) small molecule agonists, cell-based qHTS assay (AID 1963587); further: nearly all actives have a fitted effect of over 30% in size
Method in brief: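 HTR2A-CHO cells, plated 18 h at 37 C/5% CO2, dye-loaded 1 h at 37 C; compounds in DMSO added by pin tool (agonist mode). Intracellular calcium flux read as kinetic fluorescence on FDSS over 2 min at 1 s intervals.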

[13] = target: Muscarinic acetylcholine receptor M1 (Homo sapiens) (UniProt P11229); test: Cholinergic receptor muscarinic 1 (CHRM1) small molecule antagonists, cell-based qHTS assay (AID 1963588); further: nearly all actives have a fitted effect of over 40% in size
Method in brief: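 Compounds were tested at 15 concentrations in three independent runs. Dye-loaded CHRM1-CHO cells were exposed 5 min at room temperature before stimulation by acetylcholine added at 50nM. Intracellular calcium was read kinetically on FDSS for 3 min.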

[14] = target: Muscarinic acetylcholine receptor M1 (Homo sapiens) (UniProt P11229); test: Cholinergic receptor muscarinic 1 (CHRM1) small molecule agonists, cell-based qHTS assay (AID 1963589); further: nearly all actives have a fitted effect of over 35% in size
Method in brief: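 qHTS, 15-point titration, 3 independent runs: compounds pin-transferred onto dye-loaded CHRM1-CHO cells (human M1), calcium fluorescence followed every second to detect agonism.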

[15] = cAMP Responsive Elements (CRE) small molecule agonists, cell-based qHTS assay (AID 1963590)
Method in brief: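 Quantitative HTS for CRE agonists: HEK 293T CRE-bla cells, overnight plating, 3 h compound incubation at 37 C/5% CO2, then 2 h room-temperature LiveBLAzer B/G FRET substrate loading.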

[16] = cAMP Responsive Elements (CRE) small molecule antagonists, cell-based qHTS assay (AID 1963591; active means well fitted inhibition curve with a large enough effect in the signal ratio in the repeat runs, not every such curve was filed as active; the % refers to the signal ratio)
Method in brief: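 Fluorescence intensity from cleaved LiveBLAzer B/G substrate (2 h, room temperature) quantified CRE-bla activity in HEK 293T cells exposed 3 h to compound with 0.25 uM final NKH477.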

[17] = target: Beta-2 adrenergic receptor (Homo sapiens) (UniProt P07550); test: Adrenergic beta2 receptor (ADRB2) small molecule antagonists, cell-based qHTS assay (AID 1963592); further: series mostly up to about 92 µM; nearly all actives have a fitted effect of over 50% in size
Method in brief: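 Assay format: CHO-ADRB2 cells, 18-20hr seeding at 37C/5% CO2, then compound plus 1nM isoproterenol agonist mix for 0.5hr RT. Homogeneous time-resolved fluorescence cAMP detection after 1hr, expressed as 665/615 nm ratio.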

[18] = target: D(2) dopamine receptor (Homo sapiens) (UniProt P14416); test: Dopamine D2 receptor (DRD2) small molecule agonists, cell-based qHTS assay (AID 1963594); further: nearly all actives have a fitted effect of over 35% in size
Method in brief: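 HEK293 cells stably expressing DRD2 were cultured 24 h at 37 C, then given Ro20-1724 (0.1 mM final) and compounds for 10 min at room temperature. NKH477 (200nM) was then added for 30 min. cAMP was read by HTRF.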

[19] = target: D(2) dopamine receptor (Homo sapiens) (UniProt P14416); test: Dopamine D2 receptor (DRD2) small molecule antagonists, cell-based qHTS assay (AID 1963595; active means well fitted inhibition curve with a large enough effect in the signal ratio in the repeat runs, with a control signal flat; the % refers to the signal ratio)
Method in brief: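 Antagonism was scored as restored cAMP in HEK293-DRD2 cells. These cells were stimulated with 200 nM NKH477 and 12 nM quinpirole for 30 min at room temperature, in the presence of 0.1 mM Ro20-1724.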

[20] = target: Beta-2 adrenergic receptor (Homo sapiens) (UniProt P07550); test: Adrenergic beta2 receptor (ADRB2) small molecule agonists, cell-based qHTS assay (AID 1963593);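 further: CHO cells stably overexpressing human ADRB2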
Method in brief: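 CHO cells stably over-expressing ADRB2 were plated overnight at 37C, then dosed with compounds plus a stimulation mix containing 100uM IBMX and 25uM Ro-20-1724 for 0.5hr at room temperature. cAMP was measured by HTRF competition, 1hr.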

Measured: Potency

Sequence of D(2) dopamine receptor (Homo sapiens) (P14416 whole entry, looked up): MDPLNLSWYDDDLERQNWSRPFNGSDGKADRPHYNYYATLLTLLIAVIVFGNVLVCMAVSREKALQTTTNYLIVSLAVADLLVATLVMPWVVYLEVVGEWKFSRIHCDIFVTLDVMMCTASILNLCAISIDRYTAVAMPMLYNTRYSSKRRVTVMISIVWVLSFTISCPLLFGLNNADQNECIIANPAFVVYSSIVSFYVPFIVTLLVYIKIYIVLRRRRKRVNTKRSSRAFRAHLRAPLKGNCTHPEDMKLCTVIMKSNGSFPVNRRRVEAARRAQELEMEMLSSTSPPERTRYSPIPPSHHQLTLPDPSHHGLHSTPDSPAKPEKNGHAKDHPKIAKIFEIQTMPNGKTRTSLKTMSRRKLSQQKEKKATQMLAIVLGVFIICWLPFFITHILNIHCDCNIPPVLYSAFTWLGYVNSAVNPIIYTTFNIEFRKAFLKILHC
Sequence of Beta-2 adrenergic receptor (Homo sapiens) (P07550 whole entry, looked up): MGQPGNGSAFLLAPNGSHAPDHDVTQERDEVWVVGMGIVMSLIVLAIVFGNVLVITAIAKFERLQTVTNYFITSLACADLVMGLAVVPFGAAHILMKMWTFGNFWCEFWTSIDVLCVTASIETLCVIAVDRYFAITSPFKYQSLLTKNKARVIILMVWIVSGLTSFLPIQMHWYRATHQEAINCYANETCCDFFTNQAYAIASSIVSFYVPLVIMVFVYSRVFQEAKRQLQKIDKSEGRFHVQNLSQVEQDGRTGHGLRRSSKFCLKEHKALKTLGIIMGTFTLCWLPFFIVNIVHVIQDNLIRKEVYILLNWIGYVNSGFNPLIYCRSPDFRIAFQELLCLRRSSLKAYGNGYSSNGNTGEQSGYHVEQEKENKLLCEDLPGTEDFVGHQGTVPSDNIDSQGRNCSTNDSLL
Sequence of 5-hydroxytryptamine receptor 2A (Homo sapiens) (P28223 whole entry, looked up): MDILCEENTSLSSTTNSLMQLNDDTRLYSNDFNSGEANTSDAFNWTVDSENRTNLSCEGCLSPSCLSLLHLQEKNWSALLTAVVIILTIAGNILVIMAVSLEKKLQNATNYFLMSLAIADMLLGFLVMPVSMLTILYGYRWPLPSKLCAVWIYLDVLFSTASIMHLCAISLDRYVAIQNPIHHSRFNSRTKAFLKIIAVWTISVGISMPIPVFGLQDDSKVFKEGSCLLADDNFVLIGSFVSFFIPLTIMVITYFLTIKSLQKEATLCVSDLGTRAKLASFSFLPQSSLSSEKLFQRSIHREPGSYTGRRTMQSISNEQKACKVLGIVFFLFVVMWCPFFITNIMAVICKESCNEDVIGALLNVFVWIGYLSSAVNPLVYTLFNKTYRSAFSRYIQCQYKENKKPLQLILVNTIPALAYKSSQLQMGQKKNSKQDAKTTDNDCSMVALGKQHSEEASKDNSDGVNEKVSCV
Sequence of Gonadotropin-releasing hormone receptor (Homo sapiens) (P30968 whole entry, looked up): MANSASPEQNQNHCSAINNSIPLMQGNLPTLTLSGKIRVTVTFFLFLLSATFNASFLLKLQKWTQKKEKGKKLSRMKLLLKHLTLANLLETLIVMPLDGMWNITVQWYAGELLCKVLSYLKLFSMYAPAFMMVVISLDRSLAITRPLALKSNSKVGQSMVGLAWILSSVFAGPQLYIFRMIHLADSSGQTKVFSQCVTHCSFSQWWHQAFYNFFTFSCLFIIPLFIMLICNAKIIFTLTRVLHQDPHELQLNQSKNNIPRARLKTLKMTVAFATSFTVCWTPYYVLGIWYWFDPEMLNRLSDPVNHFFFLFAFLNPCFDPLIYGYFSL
Sequence of Muscarinic acetylcholine receptor M1 (Homo sapiens) (P11229 whole entry, looked up): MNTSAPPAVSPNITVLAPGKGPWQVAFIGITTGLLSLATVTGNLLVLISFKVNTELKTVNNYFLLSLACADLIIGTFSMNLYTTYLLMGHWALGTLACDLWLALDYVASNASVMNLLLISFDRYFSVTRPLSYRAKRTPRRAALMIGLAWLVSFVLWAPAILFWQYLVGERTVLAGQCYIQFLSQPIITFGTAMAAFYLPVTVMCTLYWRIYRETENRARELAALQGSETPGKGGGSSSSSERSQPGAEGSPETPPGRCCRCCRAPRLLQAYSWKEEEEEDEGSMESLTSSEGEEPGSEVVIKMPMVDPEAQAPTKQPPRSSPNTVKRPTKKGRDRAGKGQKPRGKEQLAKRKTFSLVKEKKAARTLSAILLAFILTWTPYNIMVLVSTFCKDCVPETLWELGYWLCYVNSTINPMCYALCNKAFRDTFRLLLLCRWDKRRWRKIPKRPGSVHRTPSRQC
Sequence of KiSS-1 receptor (Homo sapiens) (Q969F8 whole entry, looked up): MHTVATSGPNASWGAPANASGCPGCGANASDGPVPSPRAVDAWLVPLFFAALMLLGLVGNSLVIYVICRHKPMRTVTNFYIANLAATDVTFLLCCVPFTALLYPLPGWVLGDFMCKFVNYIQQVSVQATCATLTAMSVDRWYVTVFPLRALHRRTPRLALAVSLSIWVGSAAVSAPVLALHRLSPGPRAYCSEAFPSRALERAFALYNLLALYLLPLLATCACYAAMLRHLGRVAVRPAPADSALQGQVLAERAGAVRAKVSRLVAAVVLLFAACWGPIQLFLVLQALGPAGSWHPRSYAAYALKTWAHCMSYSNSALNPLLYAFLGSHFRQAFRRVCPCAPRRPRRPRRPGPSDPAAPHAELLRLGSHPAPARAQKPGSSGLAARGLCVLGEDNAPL

CCCCCCCCCCCCCCCCCC(=O)OCCCCCCCCCCCCCC(C)C
inactive: [1] | [2] | [3] | [4] | [5] | [6] | [7] | [8] | [9] | [10] | [11] | [12] | [13] | [14] | [15] | [16] | [17] | [18] | [19]

O=C(O)CCC(=O)C(=O)O
inactive: [1] | [2] | [3] | [4] | [5] | [6] | [7] | [8] | [9] | [10] | [11] | [12] | [13] | [14] | [15] | [16] | [17] | [18]

CC1(C)Cc2cccc(N)c2O1
inactive: [1] | [2] | [3] | [4] | [5] | [6] | [7] | [8] | [9] | [10] | [11] | [12] | [13] | [14] | [15] | [16] | [17] | [20] | [18]

O=c1cccccc1O
active: [1] 44.1 µM | [2] 24.8 µM | [9] 29.4 µM
inactive: [3] | [4] | [5] | [6] | [7] | [8] | [10] | [11] | [12] | [13] | [14] | [15] | [16] | [17] | [18]

CCOC(=O)CC(CC(=O)OCC)(OC(C)=O)C(=O)OCC
inactive: [1] | [2] | [3] | [4] | [5] | [6] | [7] | [8] | [9] | [10] | [11] | [12] | [13] | [14] | [15] | [16] | [17] | [18] | [19]

Cc1cc(C)n(CO)n1
inactive: [1] | [2] | [3] | [4] | [5] | [6] | [7] | [8] | [9] | [10] | [11] | [12] | [13] | [14] | [15] | [16] | [17] | [20] | [18] | [19]

CCCC(=O)OCOC(=O)C1=C(C)NC(C)=C(C(=O)OC)C1c1cccc(Cl)c1Cl (stereo not drawn)
inactive: [1] | [2] | [3] | [4] | [5] | [6] | [7] | [8] | [9] | [10] | [11] | [12] | [13] | [14] | [15] | [16] | [18] | [19]

Brc1c2ccccc2cc2ccccc12
inactive: [1] | [2] | [3] | [4] | [5] | [6] | [7] | [8] | [9] | [10] | [11] | [12] | [13] | [14] | [15] | [16] | [18] | [19]

CC(C)C(=O)OC/C=C/c1ccccc1
inactive: [1] | [2] | [3] | [4] | [5] | [6] | [7] | [8] | [9] | [10] | [11] | [12] | [13] | [14] | [15] | [16] | [17] | [20] | [19]

O=C(O)CCN(C1(C(=O)NO)CCCC1)S(=O)(=O)c1ccc(Oc2ccc(F)cc2)cc1
inactive: [1] | [2] | [3] | [4] | [5] | [6] | [7] | [8] | [9] | [10] | [11] | [12] | [13] | [14] | [15] | [17] | [20] | [18] | [19]

Cc1cccc(C)c1OCC(C)N (stereo not drawn)
inactive: [1] | [2] | [3] | [4] | [5] | [6] | [7] | [8] | [9] | [15] | [19]

O=c1[nH]cccc1O
inactive: [1] | [2] | [3] | [4] | [5] | [6] | [7] | [8] | [9] | [10] | [11] | [12] | [13] | [14] | [15] | [16] | [17] | [19]

CCCCC/C=C\CCC=O
inactive: [1] | [2] | [3] | [4] | [5] | [6] | [7] | [8] | [9] | [10] | [11] | [12] | [13] | [14] | [15] | [16] | [17] | [18] | [19]

Cc1cc(-c2ccccc2)nnc1NCCN1CCOCC1
inactive: [1] | [2] | [3] | [4] | [5] | [6] | [7] | [8] | [9] | [10] | [11] | [12] | [13] | [14] | [15] | [16] | [17] | [18] | [19]

Oc1ccc2c(c1)OCO2
inactive: [1] | [2] | [3] | [4] | [5] | [6] | [7] | [8] | [9] | [10] | [11] | [12] | [13] | [14] | [15] | [16] | [17] | [18] | [19]
